This is a sample that favours compounds with a hit; in the whole collection about 19% have one here.
DT40 TDP1 no CPT = qHTS for Inhibitors of human tyrosyl-DNA phosphodiesterase 1 (TDP1): qHTS in cells in absence of CPT. DT40 Tdp1-/- hTDP1 cells, no CPT, ATP luminescence, 48 h. Potency, µM (series often up to 46.2 µM), hits mostly inhibitors. 420,000 tested, 15% active. AID 686978, 2013; further: nearly all actives have a fitted effect of over 55% in size
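DT40 Tdp1-/-;hTDP1 cells, no CPT (DMSO vehicle only), 400 cells/well; compounds pin-transferred; ≥48 hr, 37 °C; CellTiter-Glo 30 min RT dark, luminescence read.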
TDP1 cell CPT = DT40-hTDP1 cell growth loss with CPT; chicken DT40 Tdp1-/-;hTDP1 cells + 20 nM CPT, ATP luminescence, 48 h; Potency, µM (titrated, usually from 46.2 µM), hits mostly inhibitors; 420,000 tested, 12% active; AID 686979; further: nearly all actives have a fitted effect of over 55% in size
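Chicken DT40 Tdp1-/- cells stably complemented with human TDP1 were seeded at 400 cells/well in medium containing 20 nM camptothecin, exposed to pin-transferred compounds, and grown at 37 °C for at least 48 hr. Viability was read as ATP luminescence.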
HT1080NT lethal = kills 2HG-producing HT-1080-NT fibrosarcoma cells; 360,000 tested, 1.6% active; AID 686970; Potency, µM (highest dose often 46.1 µM), hits mostly cytotoxic; HT-1080-NT fibrosarcoma viability, CellTiter-Glo ATP luminescence, 48 h;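 further: NT is the 2HG producing partner of a matched IDH1 knockdown line; nearly all actives have a fitted effect of over 55% in size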
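Compounds were tested in concentration-response format on HT-1080-NT cells for 48 hours at 37 degrees C. Cell viability came from CellTiter-Glo luminescence; curves were classified by r2, response magnitude and activity.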
KB-3-1 tox = KB-3-1 parental cell cytotoxicity. KB-3-1 viability, CellTiter-Glo ATP luminescence, 72 h. Potency, µM (titrated, usually from 46.1 µM), hits mostly cytotoxic. 400,000 tested, 1.4% active; further: nearly all actives have a fitted effect of over 60% in size
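Using CellTiter-Glo luminescence, growth of non-resistant KB-3-1 adenocarcinoma cells is assessed 72 h after pin-tool compound addition at 37 °C. Normalized responses across the concentration series yield fitted curves.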
HT1080 IDH1KD tx = HT-1080 IDH1 knockdown cell toxicity (counter line) | HT-1080 IDH1 knockdown viability, ATP luminescence, 48 h | Potency, µM (titrated, usually from 46.1 µM), actives largely listed as cytotoxic | 360,000 tested, 2% active
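After a 2 h attachment period, IDH1KD HT-1080 cells took pin-transferred compound for 48 h at 37 °C; ATP-based luminescence after 10 min room-temperature reagent incubation reported viability.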
KB-V1 MDR tox = KB-V1 MDR subline cytotoxicity | KB-V1 MDR cells viability, CellTiter-Glo, 72 h | Potency, µM (top dose mostly 46.1 µM), hits mostly cytotoxic | 400,000 tested, 3.4% active; further: nearly all actives have a fitted effect of over 60% in size
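Cytotoxicity via CellTiter-Glo luminescence after 72 h compound exposure at 37 degrees C. Cells: drug-selected KB-V1 line, DMEM phenol-red free plus 10% FBS. Compounds tested at multiple concentrations; normalized data fitted to concentration-effect curves.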
Large screens that a line does not name were inactive; ! = a repeat was not active. The call rests on the fitted dose curve; in most records, active means well fitted curve in the direction sought with a large enough effect; inconclusive means small, poorly fitted or top-dose-only effect, or another doubt; inactive means no such curve, though single readings can be large; an effect the other way counts as inactive or inconclusive.

COc1ccccc1NC(=O)Cn1c(=O)n(CC(=O)NCc2ccccc2Cl)c(=O)c2sccc21	none (no result: HT1080NT lethal, HT1080 IDH1KD tx)
COc1cc(/C=C2/C(=O)CNC2=O)ccc1O	none
Cc1[nH]n(C(N)=S)c(=O)c1C(c1ccccc1)C(C#N)C#N (configuration not stated)	DT40 TDP1 no CPT 1.5µM, TDP1 cell CPT 1.5µM
COc1cc(-c2nc(C(=O)NCC3CCCO3)cc3c2[nH]c2ccccc23)cc(OC)c1OC (configuration not stated)	DT40 TDP1 no CPT 7.3µM, TDP1 cell CPT 5.8µM, HT1080NT lethal inconclusive, HT1080 IDH1KD tx inconclusive, KB-V1 MDR tox inconclusive
O=S(=O)(c1ccccc1Cl)N1CCC(Cc2ccccc2)CC1	none
CN(C[C@H](Cc1ccccc1)N(C[C@H](CC1CCCCC1)N(CCc1ccccc1)N=O)N=O)N=O	DT40 TDP1 no CPT inconclusive, TDP1 cell CPT 26µM
COC(=O)c1c(-c2cccs2)csc1NC(=O)c1cc(OC)cc(OC)c1	DT40 TDP1 no CPT inconclusive, TDP1 cell CPT 16µM (no result: HT1080NT lethal, HT1080 IDH1KD tx)
COc1ccc(N(CC(=O)Nc2cccc(C(=O)O)c2)S(=O)(=O)c2c(C)noc2C)cc1	none
CC(=O)c1cccc(NC(=O)CN(c2cc(C)cc(C)c2)S(=O)(=O)c2c(C)noc2C)c1	DT40 TDP1 no CPT 18.4µM, TDP1 cell CPT 16.4µM (no result: HT1080NT lethal, HT1080 IDH1KD tx)
O=C(N[C@@H](Cc1ccccc1)C(=O)N[C@@H](Cc1ccccc1)C(=O)O)OCc1ccccc1	none
O=C(Cn1c(=O)nc(-c2ccccc2F)c2cc(Cl)ccc21)Nc1ccccc1C(F)(F)F	DT40 TDP1 no CPT inconclusive (no result: HT1080NT lethal, KB-3-1 tox, HT1080 IDH1KD tx, KB-V1 MDR tox)
COc1ccc(NC(=O)C(Cc2ccccc2)n2cccc2)c(OC)c1 (configuration not stated)	DT40 TDP1 no CPT 18.4µM!, TDP1 cell CPT 23.1µM!, KB-3-1 tox inconclusive
O=C(CSc1ccc(-c2ccccn2)nn1)Nc1nccs1	none
C=CCn1c(=O)/c(=C/c2cc(OC)c(OC)c(OC)c2)s/c1=C(/C#N)c1nc2ccccc2n1C	DT40 TDP1 no CPT 18µM, TDP1 cell CPT 23µM, KB-V1 MDR tox inconclusive
CC1(c2nnc(-c3ccncc3)o2)CC(c2ccc(Cl)cc2)=NO1 (configuration not stated)	DT40 TDP1 no CPT 21µM, TDP1 cell CPT 21µM
CCc1nc2ccc(C(=O)N3CCN(S(=O)(=O)CC)CC3)cn2c1N(C)Cc1cccs1	DT40 TDP1 no CPT inconclusive, TDP1 cell CPT inconclusive
CCCc1nc(C)cc(N2CCN(c3ccccc3)CC2)n1	DT40 TDP1 no CPT 21µM, TDP1 cell CPT 29µM, KB-3-1 tox inconclusive, KB-V1 MDR tox inconclusive
CCOC(=O)C1(Cc2ccccc2C)CCCN(C(=O)CSC)C1 (configuration not stated)	DT40 TDP1 no CPT inconclusive, TDP1 cell CPT inconclusive
O=C(Nc1cccc(S(=O)(=O)N2CCCCC2)c1)c1ccccc1NS(=O)(=O)c1ccc(F)cc1	DT40 TDP1 no CPT 21µM, TDP1 cell CPT inconclusive, HT1080NT lethal inconclusive, KB-3-1 tox inconclusive, HT1080 IDH1KD tx 23µM, KB-V1 MDR tox 21µM
O=c1c2ccccc2sn1-c1ccc(Cl)c(S(=O)(=O)N2CCOCC2)c1	DT40 TDP1 no CPT 3.2µM, TDP1 cell CPT 1.4µM, KB-V1 MDR tox inconclusive (no result: HT1080NT lethal, HT1080 IDH1KD tx)
Cc1ccc(C)c(N2CCN(CCN3CCCCC3)CC2)c1	DT40 TDP1 no CPT inconclusive, KB-V1 MDR tox inconclusive
Cc1ccc(Cn2ccsc2=NC(=O)CCl)cc1	DT40 TDP1 no CPT 5.8µM, TDP1 cell CPT 11.6µM, HT1080NT lethal 1.03µM, KB-3-1 tox 20.6µM, HT1080 IDH1KD tx 11.6µM, KB-V1 MDR tox inconclusive
Cn1c(SCC(=O)N2CCOCC2)nc2sc3c(c2c1=O)CCCC3	DT40 TDP1 no CPT 23.1µM, TDP1 cell CPT 9.2µM, KB-V1 MDR tox inconclusive
Cc1ccc(C(=O)N2CCN(C)CC2)cc1S(=O)(=O)N1CCCCCC1	none
